Consider 1 sequence from PMC7862700, “An all-to-all approach to the identification of sequence-specific readers for epigenetic DNA modifications on cytosine”.

Experiment in all cases: DAPPL (digital affinity profiling via proximity ligation, sequencing); 10 mM Tris-HCl pH 7.5, 50 mM NaCl, 1 mM DTT, 4% glycerol, room temperature, 30 min; GST-TFs on glutathione beads, 16-mer random dsDNA library, 0.1% formaldehyde crosslink after washing; high values mean tight binding
One assay addresses T1, FEV (Homo sapiens, UniProt Q99581 1-238).
T1 sequence: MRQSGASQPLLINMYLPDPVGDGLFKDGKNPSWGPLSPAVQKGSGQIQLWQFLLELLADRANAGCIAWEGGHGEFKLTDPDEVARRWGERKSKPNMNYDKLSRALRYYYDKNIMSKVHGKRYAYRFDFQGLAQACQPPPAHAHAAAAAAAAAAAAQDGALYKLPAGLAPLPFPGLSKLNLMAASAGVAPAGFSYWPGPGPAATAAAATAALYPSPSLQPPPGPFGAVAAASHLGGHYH
The note with it: protein: recombinant; tags: N-terminal GST; dsDNA, one strand shown. Summed up: (§1)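 Binding signal is each hexamer's read frequency for a factor divided by its frequency in the tag-only sample. The factors were GST-fused human transcription factors from yeast, captured on glutathione beads, DNA-barcoded and pooled with that sample. Pools were incubated with 200 nmole of a random double-stranded 16-mer DNA library in Tris/NaCl/DTT/glycerol buffer at room temperature for 30 min, then washed, crosslinked with 0.1% formaldehyde, proximity-ligated with BsaI/T4 ligase (1 h, 37 °C), PCR-amplified and sequenced on an Illumina NextSeq500.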

The next assay concerns the target ETV5 (Homo sapiens, UniProt P41161 1-510). The note with it: protein: recombinant; tags: N-terminal GST; dsDNA, one strand shown. Summed up: as §1
The target of the next assay is HSF1 (Homo sapiens, UniProt Q00613 1-529). The settings on record: protein: recombinant; tags: N-terminal GST; chain copies: 3; dsDNA, one strand shown. The method, boiled down: as §1
HSF1, sequence (Q00613 whole entry): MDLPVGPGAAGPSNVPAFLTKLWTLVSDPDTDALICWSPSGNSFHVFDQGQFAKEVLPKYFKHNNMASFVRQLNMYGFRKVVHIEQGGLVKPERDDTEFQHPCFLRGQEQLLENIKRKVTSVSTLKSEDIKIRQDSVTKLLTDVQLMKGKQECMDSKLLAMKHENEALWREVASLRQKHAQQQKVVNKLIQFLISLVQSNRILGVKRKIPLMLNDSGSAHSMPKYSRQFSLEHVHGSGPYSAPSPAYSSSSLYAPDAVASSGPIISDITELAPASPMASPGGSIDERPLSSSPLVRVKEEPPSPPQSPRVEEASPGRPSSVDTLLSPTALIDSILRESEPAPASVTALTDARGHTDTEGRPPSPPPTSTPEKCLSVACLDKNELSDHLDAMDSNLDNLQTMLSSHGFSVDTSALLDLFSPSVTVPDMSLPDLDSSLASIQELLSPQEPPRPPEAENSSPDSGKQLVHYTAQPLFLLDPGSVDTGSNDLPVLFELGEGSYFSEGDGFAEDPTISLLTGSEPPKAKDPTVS
In a further assay the target is T2, SPIC (Homo sapiens, UniProt Q8N5J4 1-248).
T2 sequence: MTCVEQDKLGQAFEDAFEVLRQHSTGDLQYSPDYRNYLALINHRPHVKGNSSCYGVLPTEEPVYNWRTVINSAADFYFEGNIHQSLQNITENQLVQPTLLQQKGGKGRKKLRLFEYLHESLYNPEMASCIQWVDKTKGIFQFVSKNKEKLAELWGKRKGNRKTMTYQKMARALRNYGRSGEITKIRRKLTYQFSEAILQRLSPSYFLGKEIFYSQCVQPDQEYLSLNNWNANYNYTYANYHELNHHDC
The note with it: protein: recombinant; tags: N-terminal GST; dsDNA, one strand shown. The method, boiled down: as §1

For a further assay, the target named is ELF4 (Homo sapiens, UniProt Q99607 1-663). The settings on record: protein: recombinant; tags: N-terminal GST; dsDNA, one strand shown. The method, boiled down:
as §1

The next assay has as its target T3, ELK4 (Homo sapiens, UniProt P28324-2 1-405).
T3 sequence: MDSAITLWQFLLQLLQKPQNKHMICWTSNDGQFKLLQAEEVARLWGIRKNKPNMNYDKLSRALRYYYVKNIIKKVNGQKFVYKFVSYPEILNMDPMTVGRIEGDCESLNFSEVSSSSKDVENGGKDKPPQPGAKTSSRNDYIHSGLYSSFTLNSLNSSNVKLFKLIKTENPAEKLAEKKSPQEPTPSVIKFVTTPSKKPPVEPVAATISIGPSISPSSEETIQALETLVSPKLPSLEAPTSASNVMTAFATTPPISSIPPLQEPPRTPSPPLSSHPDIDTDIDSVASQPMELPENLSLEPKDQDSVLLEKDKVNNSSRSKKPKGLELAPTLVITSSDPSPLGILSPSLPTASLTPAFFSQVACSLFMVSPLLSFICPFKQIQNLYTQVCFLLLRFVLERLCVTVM
The note with it: protein: recombinant; tags: N-terminal GST; dsDNA, one strand shown. Summed up:
as §1

Another assay addresses T4, ETV2 (Homo sapiens, UniProt O00321 1-342).
T4 sequence: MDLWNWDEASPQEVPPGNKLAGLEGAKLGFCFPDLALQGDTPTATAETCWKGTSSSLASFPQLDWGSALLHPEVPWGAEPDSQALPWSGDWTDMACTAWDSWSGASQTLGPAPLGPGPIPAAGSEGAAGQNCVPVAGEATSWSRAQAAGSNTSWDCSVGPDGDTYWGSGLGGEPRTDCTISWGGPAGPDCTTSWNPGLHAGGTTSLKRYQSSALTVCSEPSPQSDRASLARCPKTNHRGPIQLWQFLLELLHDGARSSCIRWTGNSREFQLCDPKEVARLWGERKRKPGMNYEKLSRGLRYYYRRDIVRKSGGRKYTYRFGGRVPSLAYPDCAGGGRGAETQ
The settings on record: protein: recombinant; tags: N-terminal GST; dsDNA, one strand shown. Summed up:
as §1

The target in the next assay is T5, ELF3 (Homo sapiens, UniProt P78545 1-371).
T5 sequence: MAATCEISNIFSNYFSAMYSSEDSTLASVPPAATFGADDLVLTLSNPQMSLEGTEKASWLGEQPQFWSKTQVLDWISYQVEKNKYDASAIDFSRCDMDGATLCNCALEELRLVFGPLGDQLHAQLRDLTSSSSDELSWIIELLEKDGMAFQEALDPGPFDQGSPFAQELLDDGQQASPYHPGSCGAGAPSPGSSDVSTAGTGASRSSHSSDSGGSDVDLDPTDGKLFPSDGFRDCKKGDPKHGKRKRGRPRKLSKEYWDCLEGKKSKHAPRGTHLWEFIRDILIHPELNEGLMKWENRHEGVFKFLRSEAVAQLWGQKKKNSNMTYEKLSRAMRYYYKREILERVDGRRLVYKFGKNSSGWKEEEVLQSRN
The note with it: protein: recombinant; tags: N-terminal GST; dsDNA, one strand shown. The method, boiled down: as §1

The target in another assay is CRX (Homo sapiens, UniProt O43186 1-299). The note with it: protein: recombinant; tags: N-terminal GST; dsDNA, one strand shown. Summed up:
as §1

In another assay the target is ETV1 (Homo sapiens, UniProt P50549 1-477). The settings on record: protein: recombinant; tags: N-terminal GST; dsDNA, one strand shown. The method, boiled down: as §1
ETV1, sequence (P50549 whole entry): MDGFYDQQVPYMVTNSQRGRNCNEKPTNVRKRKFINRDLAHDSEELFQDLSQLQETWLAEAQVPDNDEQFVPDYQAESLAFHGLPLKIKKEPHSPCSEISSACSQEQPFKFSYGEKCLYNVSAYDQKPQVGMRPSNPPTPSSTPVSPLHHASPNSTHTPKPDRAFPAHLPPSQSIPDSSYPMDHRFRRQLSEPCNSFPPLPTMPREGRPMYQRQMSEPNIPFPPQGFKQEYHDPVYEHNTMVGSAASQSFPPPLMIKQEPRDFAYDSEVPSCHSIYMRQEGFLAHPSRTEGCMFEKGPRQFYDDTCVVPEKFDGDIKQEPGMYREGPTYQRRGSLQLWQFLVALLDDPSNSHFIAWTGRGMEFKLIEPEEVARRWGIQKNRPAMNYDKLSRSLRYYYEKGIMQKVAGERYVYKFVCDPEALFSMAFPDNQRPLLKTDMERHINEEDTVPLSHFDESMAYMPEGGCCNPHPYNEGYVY
In a further assay the target is T6, ERF (Homo sapiens, UniProt P50548 1-548).
T6 sequence: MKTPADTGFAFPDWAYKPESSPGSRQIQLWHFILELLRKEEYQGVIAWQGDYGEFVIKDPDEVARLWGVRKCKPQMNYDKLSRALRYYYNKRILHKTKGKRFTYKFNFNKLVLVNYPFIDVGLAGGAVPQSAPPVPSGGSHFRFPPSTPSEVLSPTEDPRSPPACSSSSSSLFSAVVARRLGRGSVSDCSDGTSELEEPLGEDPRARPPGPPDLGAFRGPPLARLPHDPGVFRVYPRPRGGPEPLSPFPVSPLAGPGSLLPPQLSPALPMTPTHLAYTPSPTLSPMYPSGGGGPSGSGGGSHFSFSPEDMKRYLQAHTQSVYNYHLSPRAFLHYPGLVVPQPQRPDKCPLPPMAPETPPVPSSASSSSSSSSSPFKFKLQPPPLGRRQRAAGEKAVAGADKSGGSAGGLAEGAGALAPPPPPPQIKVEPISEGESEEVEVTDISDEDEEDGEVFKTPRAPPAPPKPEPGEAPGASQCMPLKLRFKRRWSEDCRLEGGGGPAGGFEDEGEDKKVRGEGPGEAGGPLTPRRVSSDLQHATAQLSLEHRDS
The settings on record: protein: recombinant; tags: N-terminal GST; dsDNA, one strand shown. Summed up: as §1

A further assay concerns the target T7, ETV3L (Homo sapiens, UniProt Q6ZN32 1-361).
T7 sequence: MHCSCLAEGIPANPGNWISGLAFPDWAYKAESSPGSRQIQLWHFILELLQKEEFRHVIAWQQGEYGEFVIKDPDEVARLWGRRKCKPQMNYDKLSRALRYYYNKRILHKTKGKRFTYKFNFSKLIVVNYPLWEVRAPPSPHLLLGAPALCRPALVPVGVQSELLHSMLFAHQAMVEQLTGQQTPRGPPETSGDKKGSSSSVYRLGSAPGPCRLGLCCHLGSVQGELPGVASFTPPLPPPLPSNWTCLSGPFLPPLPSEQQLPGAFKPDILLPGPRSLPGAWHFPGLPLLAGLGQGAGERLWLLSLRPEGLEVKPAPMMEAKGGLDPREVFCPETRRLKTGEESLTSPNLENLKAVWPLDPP
The note with it: protein: recombinant; tags: N-terminal GST; dsDNA, one strand shown. The method, boiled down: as §1

Another assay has as its target T8, ETS2 (Homo sapiens, UniProt P15036 1-469).
T8 sequence: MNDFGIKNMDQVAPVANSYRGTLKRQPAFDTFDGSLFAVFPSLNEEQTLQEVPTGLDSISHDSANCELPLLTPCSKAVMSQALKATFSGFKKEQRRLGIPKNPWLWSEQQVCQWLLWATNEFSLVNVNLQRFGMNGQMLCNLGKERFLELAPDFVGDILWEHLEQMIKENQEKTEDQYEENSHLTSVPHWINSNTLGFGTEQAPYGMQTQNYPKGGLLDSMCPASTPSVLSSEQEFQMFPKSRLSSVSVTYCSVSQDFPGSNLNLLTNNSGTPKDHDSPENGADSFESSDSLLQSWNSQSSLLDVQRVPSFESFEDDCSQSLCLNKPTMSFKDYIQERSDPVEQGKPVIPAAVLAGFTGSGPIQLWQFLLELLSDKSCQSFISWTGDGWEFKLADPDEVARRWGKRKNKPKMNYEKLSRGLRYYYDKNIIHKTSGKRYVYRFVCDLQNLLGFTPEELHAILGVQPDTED
The note with it: protein: recombinant; tags: N-terminal GST; dsDNA, one strand shown. The method, boiled down:
as §1

The target in a further assay is T9, SPDEF (Homo sapiens, UniProt O95238 1-335).
T9 sequence: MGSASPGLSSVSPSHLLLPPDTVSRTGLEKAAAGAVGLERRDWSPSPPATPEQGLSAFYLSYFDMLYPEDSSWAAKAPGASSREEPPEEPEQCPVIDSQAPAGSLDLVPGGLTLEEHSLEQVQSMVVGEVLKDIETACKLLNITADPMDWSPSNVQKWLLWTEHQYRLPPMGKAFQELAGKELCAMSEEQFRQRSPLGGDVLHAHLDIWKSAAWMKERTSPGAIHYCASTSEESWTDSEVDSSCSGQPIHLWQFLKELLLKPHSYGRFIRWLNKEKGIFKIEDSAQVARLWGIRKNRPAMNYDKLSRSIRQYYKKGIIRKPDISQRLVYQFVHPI
The settings on record: protein: recombinant; tags: N-terminal GST; dsDNA, one strand shown. Summed up:
as §1

The next assay addresses T10, ETV7 (Homo sapiens, UniProt Q9Y603 1-341).
T10 sequence: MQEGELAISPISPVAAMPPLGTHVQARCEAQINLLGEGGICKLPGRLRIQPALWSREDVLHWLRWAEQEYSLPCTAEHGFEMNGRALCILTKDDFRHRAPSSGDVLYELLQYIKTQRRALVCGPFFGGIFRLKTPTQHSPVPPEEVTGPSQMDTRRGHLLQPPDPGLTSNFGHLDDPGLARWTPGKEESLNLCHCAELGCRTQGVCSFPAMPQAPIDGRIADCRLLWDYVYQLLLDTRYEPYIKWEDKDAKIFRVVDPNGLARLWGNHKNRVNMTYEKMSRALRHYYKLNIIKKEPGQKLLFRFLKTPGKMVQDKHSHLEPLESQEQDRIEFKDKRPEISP
The note with it: protein: recombinant; tags: N-terminal GST; dsDNA, one strand shown. The method, boiled down:
as §1

For a further assay, the target named is T11, ELF5 (Homo sapiens, UniProt Q9UKW6-2 1-255).
T11 sequence: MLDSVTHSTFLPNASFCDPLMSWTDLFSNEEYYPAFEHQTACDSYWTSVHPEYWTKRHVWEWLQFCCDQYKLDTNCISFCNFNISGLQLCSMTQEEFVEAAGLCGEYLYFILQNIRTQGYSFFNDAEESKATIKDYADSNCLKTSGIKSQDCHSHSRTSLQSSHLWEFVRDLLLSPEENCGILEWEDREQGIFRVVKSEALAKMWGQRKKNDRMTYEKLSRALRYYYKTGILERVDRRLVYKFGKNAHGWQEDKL
The settings on record: protein: recombinant; tags: N-terminal GST; dsDNA, one strand shown. The method, boiled down:
as §1

The target in another assay is T12, ETV3 (Homo sapiens, UniProt P41162-2 1-143).
T12 sequence: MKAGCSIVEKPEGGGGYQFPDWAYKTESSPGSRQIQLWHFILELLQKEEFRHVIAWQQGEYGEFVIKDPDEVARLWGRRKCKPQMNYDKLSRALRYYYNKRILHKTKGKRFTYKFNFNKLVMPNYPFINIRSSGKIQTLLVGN
The settings on record: protein: recombinant; tags: N-terminal GST; dsDNA, one strand shown. The method, boiled down: as §1

The target in a further assay is ETV6 (Homo sapiens, UniProt P41212 1-452). The settings on record: protein: recombinant; tags: N-terminal GST; dsDNA, one strand shown. Summed up:
as §1

ELF4, sequence (Q99607 whole entry): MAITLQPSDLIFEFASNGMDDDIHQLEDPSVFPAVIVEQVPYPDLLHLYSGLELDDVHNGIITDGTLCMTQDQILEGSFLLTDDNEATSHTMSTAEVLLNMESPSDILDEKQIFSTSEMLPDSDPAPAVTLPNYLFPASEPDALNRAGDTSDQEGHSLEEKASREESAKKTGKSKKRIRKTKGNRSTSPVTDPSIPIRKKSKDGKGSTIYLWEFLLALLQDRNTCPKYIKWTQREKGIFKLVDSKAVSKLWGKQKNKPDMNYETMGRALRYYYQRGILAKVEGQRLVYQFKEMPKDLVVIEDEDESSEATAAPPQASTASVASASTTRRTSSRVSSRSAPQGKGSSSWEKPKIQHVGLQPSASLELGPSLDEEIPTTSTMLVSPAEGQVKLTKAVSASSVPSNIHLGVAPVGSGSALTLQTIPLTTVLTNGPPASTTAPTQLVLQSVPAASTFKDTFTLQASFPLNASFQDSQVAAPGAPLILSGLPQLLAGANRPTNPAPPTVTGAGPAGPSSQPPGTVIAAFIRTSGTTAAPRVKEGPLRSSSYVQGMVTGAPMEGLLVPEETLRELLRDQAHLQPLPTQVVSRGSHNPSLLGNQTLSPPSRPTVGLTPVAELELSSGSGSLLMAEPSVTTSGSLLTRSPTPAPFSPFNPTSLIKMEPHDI
ETV6, sequence (P41212 whole entry): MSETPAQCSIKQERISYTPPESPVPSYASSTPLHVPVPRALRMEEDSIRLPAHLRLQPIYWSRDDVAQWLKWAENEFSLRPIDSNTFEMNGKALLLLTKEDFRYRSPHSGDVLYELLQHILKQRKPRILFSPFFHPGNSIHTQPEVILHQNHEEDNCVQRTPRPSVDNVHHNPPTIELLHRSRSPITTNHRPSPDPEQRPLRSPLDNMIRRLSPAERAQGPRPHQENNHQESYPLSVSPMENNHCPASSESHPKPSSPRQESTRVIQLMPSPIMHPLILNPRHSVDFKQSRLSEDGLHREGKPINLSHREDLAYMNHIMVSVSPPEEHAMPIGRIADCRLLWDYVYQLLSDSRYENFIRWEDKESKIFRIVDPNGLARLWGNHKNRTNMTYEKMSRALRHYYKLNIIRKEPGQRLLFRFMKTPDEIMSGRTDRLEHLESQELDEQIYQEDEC
ETV5, sequence (P41161 whole entry): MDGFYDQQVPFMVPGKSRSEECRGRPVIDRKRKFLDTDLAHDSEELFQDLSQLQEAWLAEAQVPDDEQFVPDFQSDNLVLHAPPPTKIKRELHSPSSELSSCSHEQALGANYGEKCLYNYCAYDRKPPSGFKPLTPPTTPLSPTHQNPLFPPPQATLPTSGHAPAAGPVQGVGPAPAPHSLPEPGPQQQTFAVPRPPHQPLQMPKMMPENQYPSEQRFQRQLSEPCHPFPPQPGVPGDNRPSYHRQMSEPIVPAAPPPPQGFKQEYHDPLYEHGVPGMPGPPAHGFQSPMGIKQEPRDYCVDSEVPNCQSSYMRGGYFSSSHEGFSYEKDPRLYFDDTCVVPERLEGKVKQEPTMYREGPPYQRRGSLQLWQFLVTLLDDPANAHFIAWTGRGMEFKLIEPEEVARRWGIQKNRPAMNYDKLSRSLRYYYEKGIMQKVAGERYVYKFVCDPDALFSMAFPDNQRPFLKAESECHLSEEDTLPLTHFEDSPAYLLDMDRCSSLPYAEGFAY
CRX, sequence (O43186 whole entry): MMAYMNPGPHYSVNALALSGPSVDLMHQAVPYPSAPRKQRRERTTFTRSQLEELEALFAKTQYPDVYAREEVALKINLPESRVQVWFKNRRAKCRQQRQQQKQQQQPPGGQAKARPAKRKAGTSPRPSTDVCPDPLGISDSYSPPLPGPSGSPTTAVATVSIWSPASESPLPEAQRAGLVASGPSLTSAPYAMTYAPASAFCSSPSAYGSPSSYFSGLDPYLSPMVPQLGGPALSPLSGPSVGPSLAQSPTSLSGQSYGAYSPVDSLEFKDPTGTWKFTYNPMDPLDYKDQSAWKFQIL

Consider TCTTAA, for which the binding signal is 1.24 fold enrichment (6-mer frequency, TF over GST control) in the assay with FEV; 1.2 fold enrichment (6-mer frequency, TF over GST control) with ETV5; 1.88 fold enrichment (6-mer frequency, TF over GST control) with HSF1; 1.2 fold enrichment (6-mer frequency, TF over GST control) in the assay with SPIC; 1.19 fold enrichment (6-mer frequency, TF over GST control) in the assay with ELF4; 1.18 fold enrichment (6-mer frequency, TF over GST control) in the assay with ELK4. Besides, the binding signal in the assay with ETV2 was 1.25 fold enrichment (6-mer frequency, TF over GST control); with ELF3, 1.24 fold enrichment (6-mer frequency, TF over GST control); with CRX, 2.69 fold enrichment (6-mer frequency, TF over GST control); with ETV1 it was 1.12 fold enrichment (6-mer frequency, TF over GST control); with ERF it was 1.19 fold enrichment (6-mer frequency, TF over GST control); with ETV3L, 1.37 fold enrichment (6-mer frequency, TF over GST control). For the same sequence, the binding signal was 1.22 fold enrichment (6-mer frequency, TF over GST control) with ETS2; 1.28 fold enrichment (6-mer frequency, TF over GST control) with SPDEF; 1.27 fold enrichment (6-mer frequency, TF over GST control) with ETV7; 1.2 fold enrichment (6-mer frequency, TF over GST control) with ELF5; 1.23 fold enrichment (6-mer frequency, TF over GST control) in the assay with ETV3; 1.26 fold enrichment (6-mer frequency, TF over GST control) with ETV6.
